Experimental data: the supplement of paper PMC7261846
Where a name gives a salt, the structure may show the parent alone. ± gives the uncertainty stated by the source.

Tested on: Candida albicans SNY425 biofilm
Test: biofilm OD600 with compound plus antifungal (OD600 (absorbance)); higher = more biofilm remaining
[1] = assay detail: disruption of 24-h mature biofilm (compound + antifungal for a second 24 h)
[2] = assay detail: sustained inhibition (compound + antifungal during 90-min adherence and 24-h growth)

Compound | biofilm OD600 [1] | biofilm OD600 [2]
CC(C)C[C@H](NC(=O)[C@@H](O)[C@H](N)Cc1ccccc1)C(=O)O [Bestatin·HCl] + C[C@@H]1[C@H](O)[C@@H](C)/C=C/C=C/C=C/C=C/C=C/C=C/C=C/[C@H](O[C@@H]2O[C@H](C)[C@@H](O)[C@H](N)[C@@H]2O)C[C@@H]2O[C@](O)(C[C@@H](O)C[C@@H](O)[C@H](O)CC[C@@H](O)C[C@@H](O)CC(=O)O[C@H]1C)C[C@H](O)[C@H]2C(=O)O [amphotericin B] (first compound 12.5 µM) | 0.288 ± 0.0087 | 0.211 ± 0.0059
Nc1ccc(CC(CC(=O)O)C(=O)O)cc1 [4-Amino-D, L-benzylsuccinic acid] + C[C@@H]1[C@H](O)[C@@H](C)/C=C/C=C/C=C/C=C/C=C/C=C/C=C/[C@H](O[C@@H]2O[C@H](C)[C@@H](O)[C@H](N)[C@@H]2O)C[C@@H]2O[C@](O)(C[C@@H](O)C[C@@H](O)[C@H](O)CC[C@@H](O)C[C@@H](O)CC(=O)O[C@H]1C)C[C@H](O)[C@H]2C(=O)O [amphotericin B] (first compound 12.5 µM) | 0.293 ± 0.0096 | 0.185 ± 0.0047
CC1CNc2c(cccc2S(=O)(=O)N[C@@H](CCCNC(=N)N)C(=O)N2CC[C@@H](C)C[C@@H]2C(=O)O)C1 (stereo partly specified) [Argatroban] + CC[C@H](C)C[C@H](C)CCCCCCCCC(=O)N[C@H]1C[C@@H](O)[C@@H](NCCN)NC(=O)[C@@H]2[C@@H](O)CCN2C(=O)[C@H]([C@H](O)CCN)NC(=O)[C@H]([C@H](O)[C@@H](O)c2ccc(O)cc2)NC(=O)[C@@H]2C[C@@H](O)CN2C(=O)[C@H]([C@@H](C)O)NC1=O [caspofungin] (first compound 12.5 µM) | 0.285 ± 0.017 | 0.182 ± 0.0063
